This note sets out measurements from the OligoGym collection.
Further: reference of the scale not given here.

The target of the first experiment is EMD. As to the kind of experiment: pooled miR-30 sensor sort-seq; sequence = guide strand. The settings on record: shRNA.
On to TGGTGAAGTAGCTCTCTTCATA, for which the sensor-assay potency score (higher = more potent) is -1.46.

In turn, AAGATCGTCATCATGCACCTGG registered a sensor-assay potency score (higher = more potent) of 0.638.

Sequence TAAAGCGTCCTCTTTCTTGGGA came in with a sensor-assay potency score (higher = more potent) of 0.267.

As for AAAGCCTACGAGTTGATCCTAC, the sensor-assay potency score (higher = more potent) is -0.00514.

In the next experiment the target is EMILIN2. The experiment is described as above. The settings on record: shRNA.
In turn, TTTCTGATCAACAAGCTGCTTC returned a sensor-assay potency score (higher = more potent) of 0.352.

The sequence TATTCCAGGAACTCTCTCCTGT registered a sensor-assay potency score (higher = more potent) of 0.252.

TTCTCCGTCACATTGATCCTTG: the sensor-assay potency score (higher = more potent) is -0.623.

With TTCCATTACATACAAACCGAAT, the sensor-assay potency score (higher = more potent) was -1.63.

Turning to TTGAACTTTGTCCTTCAGGTGG, the sensor-assay potency score (higher = more potent) is -0.378.

Sequence TTTAATTCCATCATGACCCGTT had a sensor-assay potency score (higher = more potent) of 0.891.
